According to ChEMBL document CHEMBL4513146, “CO-ADD screening of Karazin Kharkiv National University (Ukraine) compounds”:
Entries with a potency or affinity are not part of this list.

Legend:
[1] = system: Klebsiella pneumoniae; conditions: Concentration 32 ug.mL-1;; ASSAY_TEST Inhibition of Bacterial Growth; detection method Absorption (OD600); MEDIA CAMHB; plate type 384well; NBS; CORNING #3640; time 18 hr
[2] = system: Candida albicans; conditions: Concentration 32 ug.mL-1; ASSAY_TEST Inhibition of Fungal Growth; detection method Absorption (OD530)
[3] = system: Cryptococcus neoformans; conditions: Concentration 32 ug.mL-1; ASSAY_TEST Inhibition of Fungal Growth; detection method Resazurin; Absorption (OD600-OD570); plate type 384well; NBS; CORNING #3640

Compound	Inhibition [1] [%]	Inhibition [2] [%]	Inhibition [3] [%]
COc1cccc(Oc2nccn3c(=O)n(CC(=O)Nc4cccc(Br)c4)nc23)c1	6.87	0.25	-8.58
O=C(Cn1nc2ccc(C(=O)NCc3ccccc3)cn2c1=O)Nc1ccc2c(c1)OCO2	7.16	3.87	-36.87
O=C(Cn1nc2ccc(Sc3cccc(F)c3)nn2c1=O)Nc1cccc(C(F)(F)F)c1	3.15	0.5	-9.77
Cc1ccc(-c2noc(Cn3nc4ccc(-c5ccccc5)nn4c3=O)n2)cc1	1.24	8.52	-15.81
O=C(Cn1nc2n(CCc3ccccc3)c(=O)c3ccccc3n2c1=O)Nc1ccc2c(c1)OCO2	5.15	15.71	-16.57
Cc1cccc(NC(=O)Cn2nc3ccc(-c4ccc(Cl)cc4)nn3c2=O)c1C	8.72	0.72	-12.84
C=Cc1ccc(Cn2nc3c(=O)n(-c4ccc(C)c(C)c4)ccn3c2=O)cc1	9.34	3.74	-5.84
Cc1cccc(NC(=O)Cn2nc3nc(N4CCCCCC4)ccn3c2=O)c1C	16.3	1.23	-8.73
CSc1cccc(NC(=O)Cn2nc3c(N4CCCC4)nccn3c2=O)c1	1.74	3.86	-5.38
Cc1ccc(CN(c2cccc(F)c2)S(=O)(=O)c2ccc3nnc(C)n3c2)cc1	-4.46	1.78	-8.87
O=S(=O)(c1ccc2nncn2c1)N(Cc1cccc(F)c1)c1ccc2c(c1)OCCO2	10.4	1.26	-5.06
Cc1cccc(N(Cc2ccccc2)S(=O)(=O)c2cccn3c(C)nnc23)c1	11.16	8.73	-3.61
Cc1ccc(-c2cc3c4nn(CC(=O)Nc5cc(Cl)ccc5C)c(=O)n4ccn3n2)cc1C	6	4.85	-8.51
CC(C)c1nnc2c(SCC(=O)Nc3cccc(Br)c3)nc3ccccc3n12	2.52	2.36	-16.07
O=c1c2sccc2n2c(=O)n(Cc3ccc(Br)cc3)nc2n1CCc1ccccc1	-2.03	27.87	-16.22
O=c1c2nnc(SCc3ccccc3F)n2ccn1-c1ccc(Br)cc1	15.43	3.99	-9.71
CC(C)c1nnc2c(=O)n(CC(=O)Nc3ccc(C#N)cc3)c3ccccc3n12	6.44	0.24	-24.39
Cc1cc2nn(CC(=O)Nc3ccc(F)cc3C)c(=O)n2c(Nc2ccc(F)cc2)n1	7.08	9.27	-2.95
O=C(Cn1nc2ccc(Sc3cccc(F)c3)nn2c1=O)NCc1ccc(Cl)cc1	0.3	1.92	-3.51
CC(C)(C)OC(=O)CN(c1ccc2c(c1)OCCO2)S(=O)(=O)c1ccc2nncn2c1	11.52	1.39	-8.21
Cc1c(Cl)cccc1NC(=O)Cn1nc2c(SCc3ccccc3)nccn2c1=O	1.96	2.12	-7.14
O=C(Cn1nc2ccc(-c3ccc(Cl)cc3)nn2c1=O)N1CCN(c2ccccc2)CC1	-0.57	-1.89	-9.03
Cc1nnc2c(=O)n(CC(=O)Nc3cccc(Cl)c3)c3ccccc3n12	15.43	-0.29	-13.95
COc1cccc(Oc2nccn3c(=O)n(CC(=O)Nc4cc(C)c(Cl)cc4OC)nc23)c1	-0.9	1.25	-7.05
COCCCNC(=O)CSc1nnc2c(=O)n(Cc3ccc(F)cc3)ccn12	13.69	2.6	-25.66
CCOC(=O)c1ccc(NC(=O)CSc2nc3ccccc3n3c(C(C)C)nnc23)cc1	8.56	-0.16	-11.29
COc1cc(NC(=O)C(C)Sc2nnc3c(=O)n(-c4cccc(OC)c4)ccn23)cc(OC)c1 (centres undefined)	2.2	-0.84	-10.32
CCc1ccccc1Sc1nccn2c(=O)n(CC(=O)N3CCN(c4ccccc4F)CC3)nc12	1.78	4.04	-15.46
